In the supplement of paper PMC6555819:

Tests used:
Assay in all cases: PBM binding z-score (relative to random genomic background probes); higher = stronger binding; sequences stand for … in GC…GCGATTGACAGCGTAGAATGAAGG
[1] = tested on: FXR:RXRa (NR concentration 270 nM, RXRa partner concentration 90 nM)
Procedure, shortened: (§1)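 Binding buffer was PBS pH 7.4 with 2% milk, 0.02% Triton X-100, 1 mM DTT, 0.2 mg/mL BSA and 0.4 mg/ml salmon testes DNA. In it, ligand-free nuclear receptor dimers were incubated 1 h on custom Agilent 4×180K protein-binding microarrays carrying double-stranded probes. Antibodies against each partner (one per run) detected binding, and z-scores were calculated against random background probes after regression normalization of scanned fluorescence.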

[2] = tested on: LXRa:RXRa (NR concentration 270 nM, RXRa partner concentration 90 nM)
Procedure, shortened: as §1

[3] = tested on: LXRa homodimer (NR concentration 270 nM)
Procedure, shortened: as §1

[4] = tested on: LXRb:RXRa (NR concentration 270 nM, RXRa partner concentration 90 nM)
Procedure, shortened: as §1

[5] = tested on: LXRb homodimer (NR concentration 270 nM)
Procedure, shortened: as §1

[6] = tested on: PPARa:RXRa (NR concentration 270 nM, RXRa partner concentration 90 nM)
Procedure, shortened: as §1

[7] = tested on: PPARg:RXRa (NR concentration 180 nM, RXRa partner concentration 90 nM)
Procedure, shortened: as §1

[8] = tested on: PPARg:RXRa 270nM:90nM, anti-RXR (NR concentration 270 nM, RXRa partner concentration 90 nM)
Procedure, shortened: as §1

[9] = tested on: PPARg:RXRa 30nM:10nM, anti-RXR (NR concentration 30 nM, RXRa partner concentration 10 nM)
Procedure, shortened: as §1

[10] = tested on: PPARg:RXRa 90nM:30nM, anti-RXR (NR concentration 90 nM, RXRa partner concentration 30 nM)
Procedure, shortened: as §1

Sequence	PBM binding z-score [1]	PBM binding z-score [2]	PBM binding z-score [3]	PBM binding z-score [4]	PBM binding z-score [5]	PBM binding z-score [6]	PBM binding z-score [7]	PBM binding z-score [8]	PBM binding z-score [9]	PBM binding z-score [10]
TGAATGAGGTAATAAGATCAGGGAACGTTGCAAA	-0.101	-0.238	-0.404	-0.279	-0.0513	0.529	0.563	0.725	0.309	0.427
TATACAGGGTAAAAGGCCAGAGTACGAATGTCGA	0.526	0.732	0.094	0.483	0.559	2.02	3.63	4.11	2.26	3.82
ATATGTAGGTTATCGGGTCATTCAGTTTGCGCAT	2.98	3.41	2.11	3.16	1.34	4.62	6.73	6.32	3.96	5.64
GGAACGAGGGCATTCGCGTTGATAGCATGGCGAT	0.794	1.04	-0.65	0.18	-0.618	1.5	0.776	0.655	-0.361	0.136
ATCTCTAGGTAACAAGTTCAGTTAAAGAGAGGAC	0.755	0.963	0.655	0.642	0.936	1.62	1.48	2.05	0.996	1.57
TCATATAGGTAAAGGTGAATGTCGAACGATATGA	0.972	1.33	-0.151	1.19	-0.0794	2.99	4.24	4.23	4.36	4.59
CTACCAAGGTGTACAAGGTCGTTGATTACTATTC	0.534	0.766	0.255	1.26	-0.288	1.31	0.268	0.583	-0.154	0.498
ATCTCTAGGTAACCAAGTTTAGTGAATGCCGAAC	0.39	0.24	0.318	0.275	0.481	0.803	0.412	0.529	0.254	0.616
TCTCGGAGGACACGAAGGTCAGAGCCTTCCAGAG	1.54	1.56	-0.0178	1.35	-0.905	2.1	0.565	1.76	2.02	1.7
ACTTACGGGTCAACGCGGTTATAGCACGCGTATA	6.63	4.76	0.698	4.08	0.727	5.52	4.9	5.47	1.84	4.14
GCTTGTAGTTCAAGGTTAAGAAAGACTAAGCTAA	1.52	2.43	0.162	1.53	-0.369	2.55	0.724	2.09	0.473	1.18
TAGCCAAGGTCATGCGGGCCAGTATAGTGTCGGC	7.03	4.97	1.17	3.87	0.499	5.58	4.64	4.84	1.61	3.73
ATACCAAGGTGATCGTCAGGTCGTTGATACTAAC	1.07	0.928	0.311	0.454	-0.244	0.892	0.38	0.265	0.184	0.227
ACAGAGAGGTGAGTGAAGGTAACTCAGCTGGACG	0.855	0.573	-0.279	0.265	0.454	1.26	0.736	0.54	-0.194	0.056
CCTGCTAGGTCAATGCTCAGCTAAAGCAGCTCGC	2.82	1.9	-0.307	1.16	-0.142	2.54	1.2	1.88	-0.451	0.833
AGAATGAGGCTAAGATCAGGGAAACAGAATACAT	-0.36	-0.634	-0.0824	-0.157	-0.737	-0.0265	0.645	0.202	0.113	0.138
TAGCCTAGGTCATGCGGGCTAGTATAGTGTCGGC	3.65	2.96	0.103	1.54	-0.594	3.43	2.07	2.14	0.00724	0.957
CATCCAGGGTCAGCTAGGCCAGAGTAGGGACGGC	4.57	3.12	-0.152	2.1	0.239	4.34	2.97	3.3	0.549	1.89
TCATATAGGTAAATGCTAGGTGAAAGTTCGATCT	1.23	1.18	0.931	1.27	-0.0844	2.74	3.2	4.57	4.77	4.78
CCTTACGGGTCAAGGTTAGAGCACGGGTGGTACG	5.52	3.41	-0.175	2.64	-0.214	4.92	4.33	4.83	1.86	3.37
ATCTCTAGGTAAGACACAGTTCAGTGAAGAACGC	0.376	1.1	1.08	0.767	1.15	0.964	1.03	1.98	0.784	1.72
TCAGACAGGCGAAGGTAACTCAGGTACGCAGTCG	0.672	1.16	-0.549	0.255	-0.893	0.184	0.517	1.53	3.02	2.41
GCTTGTAGATCAAGGCTAAGAAAGACTAAGCTAA	-1.48	-0.741	-0.903	-0.837	-0.875	-0.665	-0.447	-0.418	-0.329	-0.359
CCTGCTAGGTCATGGTCAGCTGATCTACAGTATG	4.51	2.68	-0.139	2.21	-0.492	3.96	3.02	3.1	0.862	2.09
TCTAGTTGGTCACGGCGGTCACACACGACGGGTA	0.993	1.08	0.832	0.799	0.516	1.39	1.12	1.99	3.11	2.43

Sequence	PBM binding z-score [1]	PBM binding z-score [2]	PBM binding z-score [3]	PBM binding z-score [4]	PBM binding z-score [5]	PBM binding z-score [6]	PBM binding z-score [7]	PBM binding z-score [8]	PBM binding z-score [9]	PBM binding z-score [10]
CCGAGTACGTTATGGGGCATTCAGGCAACGGTGA	-0.345	-0.442	-0.712	-0.213	-0.602	-0.079	0.408	-0.152	-0.465	-0.83
CAGCCTAGGTCAGGACCAGTATAGGAGGAACGTT	1.48	0.848	-0.0859	0.663	-0.972	1.94	0.905	0.922	-0.12	0.355
CCCACTGGGCCATCAGGTCATTGATATCAACGTT	1.16	1.11	1.5	1.63	-0.17	2.74	2.87	3.57	1.18	2.86
GAAACGAGGGCATTCGAGTTGATAGCATGGCGAT	1.71	2.15	-0.383	0.442	-0.542	2.05	1.35	1.32	0.0683	0.829
GGAACGAGTGCAAGTTGATAGCAGAGTTTGATGG	-0.219	-0.282	-0.428	-0.496	-0.508	-0.279	0.107	-0.41	-0.349	-0.508
CCGATTAGGTTATGGGGCATTCAGGCAACGGTGA	0.472	0.574	-0.0892	0.58	-0.609	1.58	2.14	3.35	1.63	2.83
TCGAGTAGGTTAGTCGGGGCATTCCGCCAACATA	0.02	0.121	-0.495	0.444	-0.721	0.661	-0.328	0.877	1.07	0.912
AGTCAAAGTTCAGTACGAGGTAACGTAAAGCACG	3.32	3.34	1.28	1.83	0.584	2.76	3.76	4.15	1.8	2.93
TCTTGCAGATCAACAGGAGGTTAAGAAAGATCGA	-0.0407	0.769	0.0202	0.679	-0.645	1.11	-0.141	0.718	1.89	1.63
CCTTACGGGTCACTCCAGGTTATAGCTTCGGAGT	5.46	7.43	1.7	4.64	0.284	4.05	3.22	3.66	1	2.17
ACTCGGAGGACAAAGGTCGGAGCTACGCCAGTGA	0.927	1.18	-0.439	0.689	-0.291	2.9	4.62	5.7	3.54	5.62
CGTCAAAGTTCAACTAAGGTAACGTACAGCACGC	7.43	6.41	4.76	4.34	2.05	5.25	5.21	5.62	2.85	4.59
AATCCAGGGTCACTAGGCCAGAGTAGGTACGAAT	5.69	4.8	0.376	3.92	0.621	5.78	7.8	6.61	3.93	5.73
AGAATGAGGTTATACGCAGATCAGGGAAGAAAGT	2.11	2.13	-0.247	1.68	-0.102	3.39	1.58	2.01	0.827	1.45
CATAGAGGGTCAGCTAGGCCAGAGTAGGGACGGC	3.11	2.04	-0.237	1.37	0.495	3.45	2.23	2.06	0.47	1.23
AGAATGAGGTTATACGTAGATCAGGGAGGAAAGT	2.22	1.64	0.0751	1.53	0.198	3.09	1.85	2.09	0.848	1.57
TTGAGTAGGTTAGGGGCATTCAGAATGGCGTCGA	0.794	0.55	0.331	1.42	1.36	1.84	1.34	2.8	1.58	2.25
CCTCGTAGGACAGAAGGTCAGAGCTGTCCGCTTT	1.05	1.85	0.197	1.35	-0.387	2.11	-0.00358	1.14	-0.551	0.426
TGAATGAGGTTAAAGATCAGCGAACGTGGCGTCG	2.99	2.46	-0.568	1.62	0.0932	4.55	5.87	6.26	5.47	6.67
ACTAGCAGGCCAAGTTTGGCTCACTCAAACAAAG	-0.477	-0.516	-0.635	-0.722	-0.853	-0.363	-0.294	-0.625	-0.674	-0.715
AGAATGAGGCTATACGTAGATCAGGGAAGAAAGT	-0.393	-0.526	-0.213	-0.708	-0.243	0.0162	0.801	0.267	0.101	0.251
AATACAGGGTCATCGTAGGCCAGAATACGCACAG	7.14	6.31	2.07	4.74	1.07	5.64	6.6	5.68	2.64	4.45
TCTCGGAGGACACGCAGGTCAGAGCTTTCCAGAG	0.587	0.453	-0.198	0.321	-1.1	1.22	-0.00527	0.98	1.99	1.12
TCAGACAGGTGAAGGTAACTCAGGTACGCAGTCG	0.942	1.82	-0.0918	1.2	-0.116	1.34	0.719	2.37	3.89	2.98
